Results taken from PubChem BioAssay (NCATS).
Several values for one entry are separate records, joined by “and”; a condition that tells them apart may be missing. Equal values may be shown once. Inconclusive results are not listed. A call without a number means that no potency is given here. Unmarked numbers belong to inactive results. Activity calls are given as the source filed them. The call rests on the fitted dose curve; in most records, active means well fitted curve in the direction sought with a large enough effect; inconclusive means small, poorly fitted or top-dose-only effect, or another doubt; inactive means no such curve, though single readings can be large; an effect the other way counts as inactive or inconclusive.

Key:
[1] = target: Cytochrome P450 3A7 (Homo sapiens) (UniProt P24462); experiment: Cytochrome P450 family 3 subfamily A member 7 (CYP3A7) small molecule antagonists: luciferase biochemical qHTS assay (AID 1963596); further: nearly all actives have a fitted effect of over 40% in size; further: potency means the concentration at half of the fitted maximal effect
Sequence of Cytochrome P450 3A7 (Homo sapiens) (P24462 whole entry, looked up): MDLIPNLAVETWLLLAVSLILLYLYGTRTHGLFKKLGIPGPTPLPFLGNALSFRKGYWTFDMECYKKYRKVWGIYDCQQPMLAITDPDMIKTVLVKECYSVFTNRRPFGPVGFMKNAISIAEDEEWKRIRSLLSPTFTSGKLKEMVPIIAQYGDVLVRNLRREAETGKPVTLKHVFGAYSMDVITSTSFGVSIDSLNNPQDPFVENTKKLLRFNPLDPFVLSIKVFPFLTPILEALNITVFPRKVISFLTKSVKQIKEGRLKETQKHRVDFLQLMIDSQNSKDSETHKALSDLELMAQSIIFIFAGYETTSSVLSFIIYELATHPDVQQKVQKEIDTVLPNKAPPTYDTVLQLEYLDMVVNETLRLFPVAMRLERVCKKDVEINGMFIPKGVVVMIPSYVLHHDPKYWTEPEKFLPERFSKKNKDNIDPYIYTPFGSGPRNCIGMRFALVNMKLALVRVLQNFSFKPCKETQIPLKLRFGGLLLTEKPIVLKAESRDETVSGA
Summary of the method: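 Compounds were screened in qHTS format for interference with CYP3A7 turnover of a proluciferin substrate. Reactions ran 1 h at room temperature after NADPH regeneration solution was added, then luciferin product was detected by luminescence.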

[2] = Viability qHTS for spleen associated tyrosine kinase inhibitor (SYKi) naive MV4-11 cells (AID 1963823); further: nearly all actives have a fitted effect of over 40% in size; further: potency means the concentration at half of the fitted maximal effect
Summary of the method: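 SYKi-naive MV4-11 AML cells, 500 per well, were exposed to library compounds for 72 hr at 37 C, 5% CO2. Viability was then read by CellTiter-Glo luminescence after 10 min at room temperature.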

[3] = Cellular viability qHTS for adrenocortical cancer (ACC) cell line SW-13 (AID 1963989); conditions: SW-13 ACC cells viability, CellTiter-Glo, 48 h; activity (max response): stronger effect = lower value;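 further: cells grown in serum-free medium with ITS supplement; nearly all actives have a fitted effect of over 65% in size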
Summary of the method: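 Compound titrations (up to 46 uM final, in DMSO) were applied to SW-13 cells for 48 h at 37C/5% CO2. Reading used CellTiter-Glo after 20 min at room temperature; fitted curves yielded IC50 and efficacy.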

[4] = Cellular viability qHTS for adrenocortical cancer (ACC) cell line NCI-H295R (AID 1963990); further: nearly all actives have a fitted effect of over 60% in size; further: potency means the concentration at half of the fitted maximal effect
Summary of the method: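 Readout: CellTiter-Glo luminescence, 20 min RT. Exposure: 48 h, 37C/5% CO2. Cells: NCI-H295R, ITS-DMEM serum-free. Range: up to 46 uM. Analysis: 4PL fit, IC50 plus efficacy.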

[5] = Viability qHTS for spleen associated tyrosine kinase inhibitor (SYKi) drug resistant MV4-11 cells (AID 1963824); further: nearly all actives have a fitted effect of over 35% in size; further: potency means the concentration at half of the fitted maximal effect
Summary of the method: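 SYK inhibitor-resistant MV4-11 AML cells, 500 per well, added to predispensed compounds and incubated 72 hr at 37 C, 5% CO2. Viability measured by CellTiter-Glo luminescence after 10 min at room temperature.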

[6] = Quantitative highthroughput screen to assess conditional lethalithy of NOMO1 cells grown in Human Plasma-Like Medium with dialyzed fetal bovine serum (HPLM+ds) (AID 1963878); further: potency means the concentration at half of the fitted maximal effect; nearly all actives have a fitted effect of over 35% in size
Summary of the method: (§1)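 Each medium arm—HPLM with 10% dialyzed FBS, or RPMI1640 with 5 mM glucose and 10% untreated or dialyzed FBS—was screened against an 11-point, 3-fold compound titration for 48 h at 37 °C, with CellTiter-Glo luminescence as endpoint.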

[7] = Quantitative highthroughput screen to assess conditional lethalithy of P12 Ichikawa cells grown in Human Plasma-Like Medium with dialyzed fetal bovine serum (HPLM+ds) (AID 1963879); conditions: Potency: viability; further: series mostly up to about 46 µM; nearly all actives have a fitted effect of over 35% in size
Summary of the method: as §1

[8] = Quantitative highthroughput screen to assess conditional lethalithy of P12 Ichikawa cells grown in RPMI1640 with dialyzed fetal bovine serum (RPMI+ds) (AID 1963880); conditions: Potency: P12-Ichikawa viability; further: nearly all actives have a fitted effect of over 35% in size
Summary of the method: as §1

[9] = Quantitative highthroughput screen to assess conditional lethalithy of SEM cells grown in Human Plasma-Like Medium with dialyzed fetal bovine serum (HPLM+ds) (AID 1963882)
Summary of the method: as §1

[10] = Quantitative highthroughput screen to assess conditional lethalithy of SEM cells grown in RPMI1640 with unreated serum (RPMI+s) (AID 1963883); further: nearly all actives have a fitted effect of over 35% in size
Summary of the method: as §1

Q: For `Oc1c(Br)cc(Br)cc1Br`, which Potency [1] is on record?
A: inactive

Q: What about the Potency [2] of the same compound?
A: inactive

Q: What about the activity (max response) [3] of the same compound?
A: 8.39%

Q: And the Potency [4]?
A: inactive

Q: For `Oc1cccc2cccnc12`, which Potency [1] is on record?
A: inactive

Q: What about the Potency [2] of the same compound?
A: inactive

Q: What about the activity (max response) [3] of the same compound?
A: -4.07% and 11.1%

Q: And the Potency [4]?
A: inactive

Q: Which Potency [1] does the source give for `O=C1CC[C@@]2(O)[C@H]3Cc4ccc(O)c5c4[C@@]2(CCN3CC2CC2)[C@H]1O5` here?
A: inactive

Q: And the Potency [5]?
A: inactive

Q: And the Potency [6]?
A: 9.35 µM (active)

Q: And the Potency [7]?
A: inactive

Q: And the Potency [8]?
A: inactive

Q: What about the Potency [9] of the same compound?
A: inactive

Q: And the Potency [10]?
A: inactive

Q: And the activity (max response) [3]?
A: 9.15% and -5.08%

Q: What about the Potency [4] of the same compound?
A: inactive

Q: What does the source list for `Sc1ccccc1Cl`?
A: Potency [1]: inactive; Potency [5]: inactive

Q: For `CC(=O)Nc1cc([As](=O)(O)O)ccc1O`, which Potency [1] is on record?
A: inactive

Q: What about the Potency [5] of the same compound?
A: inactive

Q: And the activity (max response) [3]?
A: 8.13%

Q: What about the Potency [4] of the same compound?
A: inactive

Q: With `O=C1CN=C(c2cccc(Br)c2)c2oc3ccccc3c2N1` as the compound, how does the Potency [1] read?
A: inactive

Q: And the Potency [5]?
A: 7.31 µM (active)

Q: Which Potency [1] does the source give for `C#C[C@]1(O)CC[C@H]2[C@@H]3CCC4=CC(=O)CCC4=C3C=C[C@@]21CC` here?
A: inactive

Q: And the Potency [5]?
A: inactive

Q: And the activity (max response) [3]?
A: 13.9%

Q: What about the Potency [4] of the same compound?
A: inactive

Q: Which Potency [1] does the source give for `Nc1ccncc1` here?
A: inactive

Q: What about the Potency [5] of the same compound?
A: inactive

Q: And the activity (max response) [3]?
A: 11.8%

Q: What about the Potency [4] of the same compound?
A: inactive

Q: Which Potency [2] does the source give for `CC[C@@]1(O)C(=O)OCc2c1cc1n(c2=O)Cc2cc3c(OC)cccc3nc2-1` here?
A: 0.0143 µM (active)

Q: What does the source list for `CCCC1CCCCN1` (stereo not given)?
A: Potency [1]: inactive; activity (max response) [3]: 12.1%; Potency [4]: inactive

Q: For `CN1Cc2c(ccc3c2OCO3)[C@@H]2[C@H]1c1cc3c(cc1C[C@@H]2O)OCO3`, which Potency [2] is on record?
A: 3.21 µM (active)

Q: Which Potency [2] does the source give for `O=C(N[C@H]1CN2CCC1CC2)c1cc2cccc(Cl)c2s1` here?
A: 14.6 µM (active)

Q: Which Potency [1] does the source give for `N#CC(O[C@@H]1O[C@H](CO[C@@H]2O[C@H](CO)[C@@H](O)[C@H](O)[C@H]2O)[C@@H](O)[C@H](O)[C@H]1O)c1ccccc1` (stereo not given in full) here?
A: inactive

Q: And the activity (max response) [3]?
A: -16.1%

Q: What about the Potency [4] of the same compound?
A: inactive

Q: Which Potency [1] does the source give for `C[C@]12CC[C@H]3[C@@H](CC=C4C[C@@H](O)CC[C@@]43C)[C@@H]1CC[C@@H]2O` here?
A: inactive

Q: What about the activity (max response) [3] of the same compound?
A: 5.93%

Q: For `CC[C@H]1C2CC3[C@@H]4N(C)c5ccccc5[C@]45C[C@@H]([C@H]2[C@H]5O)N3[C@@H]1O`, which Potency [2] is on record?
A: inactive

Q: With `NC(=O)c1cc([N+](=O)[O-])cc([N+](=O)[O-])c1` as the compound, how does the Potency [1] read?
A: 11 µM (active)

Q: What about the activity (max response) [3] of the same compound?
A: -5.23%

Q: And the Potency [4]?
A: 3.66 µM (active)

Q: With `C[C@]12C/C(=C/O)C(=O)C[C@@H]1CC[C@@H]1[C@@H]2CC[C@@]2(C)[C@H]1CC[C@]2(C)O` as the compound, how does the Potency [2] read?
A: 18.8 µM (active)

Q: For `COC1C(O)C(C)OC(OC2C(CO)O[C@@H](O[C@@H]3CC4CCC5C(CC[C@]6(C)[C@@H](C7=CC(=O)OC7)CC[C@]56O)[C@@]4(C)[C@H](O)C3)C(O)C2O)C1O` (stereo not given in full), which Potency [2] is on record?
A: 0.385 µM (active)
